For some assays here: Measured potencies and affinities stand elsewhere. Activity calls are given as the source filed them.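 The calls were made as follows, unless noted: active = fluorescence ratio normalized to control raised more than 50% in primary screen plus both repeat runs; inactive = the rest.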
Experiments:
[1] = system: TRPC4 beta (transient receptor potential cation channel C4), mouse; assay: TRPC4 cation channel opening, retest – cell-based, Fluo4 calcium, HEK293 TRPC4beta/mu-opioid, duplicates, 10 µM, confirmation (AID 2426); details: Fluo4 calcium fluorescence, at 10 µM; hits give high values
[2] = system: transient receptor potential cation channel C4 beta (TRPC4), mouse; assay: TRPC4 cation channel opening, second retest – cell-based, second round, Fluo4, HEK293 TRPC4beta/mu-opioid, 1 µM, confirmation (AID 2461;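 active = primary screen active and over 50% activation in each of two duplicate runs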); details: Fluo4 calcium fluorescence, at 1 µM; hits give high values
[3] = system: TRPC4 (transient receptor potential cation channel C4 beta), mouse; assay: potentiation of DAMGO EC20 TRPC4 response – cell-based, second round, Fluo-4, HEK293 TRPC4beta/mu-opioid, 1 µM, confirmation (AID 2554;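 active = primary screen hit whose fluorescence ratio, in both repeats, exceeds the weak agonist control mean by 3 SD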); details: DAMGO EC20, Fluo-4 calcium flux, at 1 µM; hits give high values
[4] = system: TRPC4 beta (transient receptor potential cation channel C4), mouse; assay: potentiation of DAMGO EC20 TRPC4 response – cell-based, Fluo-4, HEK293 TRPC4beta/mu-opioid, confirmation (AID 2555;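 active = primary screen hit whose calcium fluorescence ratio, in both repeats, exceeds the weak agonist control mean by 3 SD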); details: DAMGO EC20, Fluo-4 calcium flux, at 10 µM; hits give high values
[5] = molecular target: Short transient receptor potential channel 4 (Mus musculus) (UniProt Q9QUQ5); assay: blockers of DAMGO-evoked TRPC4 calcium flux – cell-based, Fluo4, HEK293 TRPC4beta/mu-opioid, confirmation (AID 2636;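 active = calcium signal cut by more than 3 SD below the full-agonist control yet still positive, in both repeats and the earlier primary screen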); details: at 10 µM; hits give high values
Chain of Short transient receptor potential channel 4 (Mus musculus) (Q9QUQ5 whole entry, looked up): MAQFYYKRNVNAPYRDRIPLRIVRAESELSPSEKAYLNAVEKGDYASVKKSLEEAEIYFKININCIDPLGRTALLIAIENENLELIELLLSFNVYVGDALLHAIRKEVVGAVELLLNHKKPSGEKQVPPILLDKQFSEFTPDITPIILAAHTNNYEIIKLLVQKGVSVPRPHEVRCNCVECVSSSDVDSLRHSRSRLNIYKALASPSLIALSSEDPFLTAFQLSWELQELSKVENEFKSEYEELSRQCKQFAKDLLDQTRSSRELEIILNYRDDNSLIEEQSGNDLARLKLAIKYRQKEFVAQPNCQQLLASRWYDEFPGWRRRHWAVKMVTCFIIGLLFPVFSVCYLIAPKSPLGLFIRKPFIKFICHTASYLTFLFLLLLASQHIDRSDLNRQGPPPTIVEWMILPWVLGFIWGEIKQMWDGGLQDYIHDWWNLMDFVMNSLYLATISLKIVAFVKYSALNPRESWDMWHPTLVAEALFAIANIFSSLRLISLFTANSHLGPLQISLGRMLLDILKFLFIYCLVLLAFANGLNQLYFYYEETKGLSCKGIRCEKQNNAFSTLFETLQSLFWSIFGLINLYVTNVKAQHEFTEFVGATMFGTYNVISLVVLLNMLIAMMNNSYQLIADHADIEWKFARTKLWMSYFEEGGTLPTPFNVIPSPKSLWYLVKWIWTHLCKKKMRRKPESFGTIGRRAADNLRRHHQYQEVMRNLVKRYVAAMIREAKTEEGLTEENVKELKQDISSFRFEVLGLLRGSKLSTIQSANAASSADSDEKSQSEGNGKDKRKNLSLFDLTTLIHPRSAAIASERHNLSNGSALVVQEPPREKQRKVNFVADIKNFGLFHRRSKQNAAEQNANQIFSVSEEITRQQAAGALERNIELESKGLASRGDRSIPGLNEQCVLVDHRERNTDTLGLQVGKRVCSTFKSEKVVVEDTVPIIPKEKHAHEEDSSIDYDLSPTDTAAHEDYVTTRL

[6] = molecular target: Short transient receptor potential channel 4 (Mus musculus) (UniProt Q9QUQ5); assay: blockers of DAMGO-evoked TRPC4 calcium flux – cell-based, second round, Fluo4, HEK293 TRPC4beta/mu-opioid, 1 µM, confirmation (AID 2637;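 active = calcium signal ratio cut to more than 3 SD under the fully stimulated control mean yet still positive, in both repeats and the primary screen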;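 as to inhibition: percent of integrated ratio relative to wells lacking test compound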); details: at 1 µM; hits give high values
[7] = molecular target: Short transient receptor potential channel 4 (Mus musculus) (UniProt Q9QUQ5); assay: calcium entry via TRPC4 opening agents – cell-based, HEK293 TRPC4/mu-opioid, Fluo-4 calcium, dose response (AID 434937;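 active = primary screen activator hit with a dose response curve and TRPC4 channel activation at any tested dose; inactive = no activation, no dose response, or not a primary hit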)
[8] = molecular target: Short transient receptor potential channel 4 (Mus musculus) (UniProt Q9QUQ5); assay: potentiation of DAMGO-evoked TRPC4 calcium signal – cell-based, HEK293 TRPC4/mu-opioid, Fluo-4 calcium, EC20 DAMGO, dose response (AID 434941;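 active = earlier screen potentiator hit that boosts the TRPC4 ion channel at some dose, with a dose response; inactive = no potentiation, no dose response, or not a prior hit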;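 also: calcium entry triggered by an EC20 dose of DAMGO at the co-expressed mu-opioid receptor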)
[9] = molecular target: Short transient receptor potential channel 6 (Mus musculus) (UniProt Q61143); assay: TRPC6 blockade by TRPC4 inhibitor hits – cell-based, HEK293, membrane potential dye, duplicate, selectivity assay for TRPC4 inhibitor project, confirmation (AID 434948;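 active = active in primary screen and both duplicates, each dropping signal beyond three positive-control SD with fluorescence still positive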); details: HEK293 TRPC6, membrane potential dye fluorescence, at 10 µM, stimulated with maximal-effect acetylcholine; hits give high values
Chain of Short transient receptor potential channel 6 (Mus musculus) (Q61143 whole entry, looked up): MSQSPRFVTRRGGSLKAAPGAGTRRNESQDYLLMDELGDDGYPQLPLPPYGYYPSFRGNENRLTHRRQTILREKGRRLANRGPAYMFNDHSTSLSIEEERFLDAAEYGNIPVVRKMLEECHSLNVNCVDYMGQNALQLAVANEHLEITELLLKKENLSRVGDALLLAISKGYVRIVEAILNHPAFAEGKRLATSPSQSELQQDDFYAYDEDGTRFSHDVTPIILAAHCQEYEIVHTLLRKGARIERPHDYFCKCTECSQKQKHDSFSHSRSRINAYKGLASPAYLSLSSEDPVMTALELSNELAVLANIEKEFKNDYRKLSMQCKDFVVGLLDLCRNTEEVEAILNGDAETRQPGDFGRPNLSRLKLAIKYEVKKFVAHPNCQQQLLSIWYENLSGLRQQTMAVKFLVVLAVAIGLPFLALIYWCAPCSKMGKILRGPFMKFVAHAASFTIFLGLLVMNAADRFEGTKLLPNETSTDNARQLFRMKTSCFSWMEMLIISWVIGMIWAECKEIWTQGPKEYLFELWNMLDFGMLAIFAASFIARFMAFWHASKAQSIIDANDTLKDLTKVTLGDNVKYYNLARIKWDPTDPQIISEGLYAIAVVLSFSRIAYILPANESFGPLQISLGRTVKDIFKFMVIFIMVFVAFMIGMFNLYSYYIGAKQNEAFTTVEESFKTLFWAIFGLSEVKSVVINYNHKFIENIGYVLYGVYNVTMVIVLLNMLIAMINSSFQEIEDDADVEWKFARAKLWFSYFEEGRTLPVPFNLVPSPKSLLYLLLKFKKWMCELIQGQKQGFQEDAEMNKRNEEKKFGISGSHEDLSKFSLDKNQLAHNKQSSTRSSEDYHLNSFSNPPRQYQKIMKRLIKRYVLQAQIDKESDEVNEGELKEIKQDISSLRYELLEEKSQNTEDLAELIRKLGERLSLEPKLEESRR

[10] = molecular target: Short transient receptor potential channel 6 (Mus musculus) (UniProt Q61143); assay: TRPC6 opening by TRPC4 activator hits – cell-based, HEK293, membrane potential dye, duplicate, selectivity assay for TRPC4 activator project, confirmation (AID 434950;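 active = membrane potential signal rise above negative control mean plus 3 SD in both duplicates, also active in the earlier TRPC4 screen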); details: HEK293 TRPC6, membrane potential fluorescence, at 10 µM; activation: hits give high values; outcome: activation
[11] = molecular target: Short transient receptor potential channel 6 (Mus musculus) (UniProt Q61143); assay: positive modulators of mouse TRPC6 channel – HEK293 cells, membrane potential dye, duplicate, selectivity assay for TRPC4 potentiator project, confirmation (AID 434952;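 active = compound raising the membrane signal above positive-control mean plus 3 SD in both repeats, and a primary screen hit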); details: HEK293 TRPC6, membrane potential dye fluorescence, at 10 µM, maximal acetylcholine added after compound; hits give high values
[12] = molecular target: Short transient receptor potential channel 4 (Mus musculus) (UniProt Q9QUQ5); assay: calcium flux activators in TRPC4/5HT1a cells, counter-screen for TRPC4 activator project, cell-based, second counter screen, HEK293 TRPC4/5HT1a, Fluo-4 (AID 434977;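 active = calcium signal rise above buffer-control mean plus 5 SD in both duplicates, and also a hit in the primary screen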); details: Fluo-4 calcium flux, at 10 µM; hits give high values
[13] = serotonin-gated TRPC4 signal block – cell-based, second counter screen, HEK293 TRPC4/5HT1a, Fluo-4, counter-screen for TRPC4 inhibitor project, confirmation (AID 434978;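 active = primary screen active whose calcium signal fell more than 3 SD beyond the full-serotonin control mean in both duplicate plates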;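 as to outcome: serotonin given first at submaximal then at maximal dose after compound preincubation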); details: Fluo-4 calcium flux, at 10 µM, serotonin added to trigger calcium flux; hits give high values
[14] = system: TRPC4 (mouse), co-expressed with 5HT1a in HEK293; assay: enhancement of serotonin-evoked TRPC4 response – cell-based, second counter screen, HEK293 TRPC4/5HT1a, Fluo-4, counter-screen for TRPC4 potentiator project, confirmation (AID 434979;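 active = signal rise over 3 SD above mean of control wells given weak agonist, in both repeats and first screen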); details: Fluo-4 calcium flux, at 10 µM, serotonin added at its EC20 dose; hits give high values
[15] = nonspecific calcium rise without TRPC4 – cell-based, HEK293 mu-opioid receptor line, counter-screen for TRPC4 activator project, confirmation (AID 449723;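 active = hit in primary screen, with calcium signal over 5 SD above buffer well mean in both duplicates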;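 also: counter screen cells carry the mu-opioid receptor alone and lack TRPC4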); details: HEK293 mu-opioid cells, Fluo-4 calcium fluorescence, at 10 µM; hits give high values
[16] = nonspecific potentiation of DAMGO calcium response – cell-based, HEK293 mu-opioid receptor line, counter-screen for TRPC4 allosteric potentiator project, confirmation (AID 449724;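 active = calcium signal rise more than 3 SD above the low-dose agonist control mean, in both duplicate plates and the primary screen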); details: HEK293 mu-opioid receptor cells, Fluo-4 calcium flux, at 10 µM, compound added before EC20 DAMGO stimulus; hits give high values

SMILES	outcome [1]	outcome [2]	outcome [3]	outcome [4]	inhibition [5]	outcome [6]	outcome [7]	outcome [8]	outcome [9]	outcome [10]	outcome [11]	outcome [12]	inhibition [13]	outcome [14]	outcome [15]	outcome [16]	outcome [5]	inhibition [9]	inhibition [6]	outcome [13]
Cn1cc(CNCC2CCCO2)c(-c2ccc(Oc3ccccc3)cc2)n1 (centres undefined)	inactive	inactive	inactive	inactive	92% (active)	inactive	inactive	inactive	inactive	inactive	inactive	inactive	45.9% (active)	inactive	inactive	inactive	–	–	–	–
Cc1ccc(-c2csc(NC(=O)C3CC=CCC3C(=O)O)c2C(=O)OC(C)C)cc1 (centres undefined)	inactive	inactive	inactive	inactive	–	inactive	inactive	inactive	inactive	inactive	inactive	inactive	20.1% (active)	inactive	inactive	inactive	inactive	–	–	–
COc1cc(CNCCCN2CCOCC2)cc(Br)c1OCc1ccc(Cl)cc1	inactive	inactive	inactive	inactive	–	inactive	inactive	inactive	–	inactive	inactive	inactive	23.6% (active)	inactive	inactive	inactive	inactive	51% (active)	–	–
CCOC(=O)C1(CCOc2ccccc2)CCN(Cc2cccn2-c2ncccn2)CC1	inactive	inactive	inactive	inactive	86% (active)	–	inactive	inactive	–	inactive	inactive	inactive	–	inactive	inactive	inactive	–	52.5% (active)	43% (active)	inactive
CCCc1noc2c1/C(=N\O)CC(CC(C)SCC)C2 (centres undefined)	inactive	inactive	inactive	inactive	92% (active)	inactive	inactive	inactive	inactive	inactive	inactive	inactive	14.8% (active)	inactive	inactive	inactive	–	–	–	–
CN(C)C(CNC(=O)c1oc2ccccc2c1CSc1ncn[nH]1)c1ccco1 (centres undefined)	inactive	inactive	inactive	inactive	85% (active)	–	inactive	inactive	inactive	inactive	inactive	inactive	–	inactive	inactive	inactive	–	–	48% (active)	inactive
COc1ccc(C(Nc2ccccn2)c2c(NC(=O)c3ccco3)sc(C)c2C)cc1OC (centres undefined)	inactive	inactive	inactive	inactive	78% (active)	–	inactive	inactive	inactive	inactive	inactive	inactive	–	inactive	inactive	inactive	–	–	38% (active)	inactive
Cc1ccc(C)c2[nH]c(=O)c(CN(CC3CCCO3)C(=S)NCc3ccco3)cc12 (centres undefined)	inactive	inactive	inactive	inactive	79% (active)	inactive	inactive	inactive	inactive	inactive	inactive	inactive	37.5% (active)	inactive	inactive	inactive	–	–	–	–
CCCCNc1nc(-c2ccccc2)c(C(=O)OCC)cc1C#N	inactive	inactive	inactive	inactive	94% (active)	inactive	inactive	inactive	inactive	inactive	inactive	inactive	15% (active)	inactive	inactive	inactive	–	–	–	–
O=C(C[n+]1cccc(CNC(=O)c2ccc(OC(F)F)cc2)c1)Nc1ccc(SC(F)F)cc1	inactive	inactive	inactive	inactive	94% (active)	inactive	inactive	inactive	inactive	inactive	inactive	inactive	–	inactive	inactive	inactive	–	–	–	inactive
Clc1cccc(COn2c(-c3ccc(Cl)cc3Cl)nc3ncccc32)c1	inactive	inactive	inactive	inactive	83% (active)	–	inactive	inactive	inactive	inactive	inactive	inactive	41.3% (active)	inactive	inactive	inactive	–	–	45% (active)	–
CN(CC1CCCN(CCc2cccc(C(F)(F)F)c2)C1)C(=O)c1cc2ccccc2o1 (centres undefined)	inactive	inactive	inactive	inactive	85% (active)	inactive	inactive	inactive	inactive	inactive	inactive	inactive	1.18% (active)	inactive	inactive	inactive	–	–	–	–
COc1cc(/C=C2\SC(N3CCC(C)CC3)=NC2=O)ccc1O	inactive	inactive	inactive	inactive	91% (active)	–	inactive	inactive	inactive	inactive	inactive	inactive	31.2% (active)	inactive	inactive	inactive	–	–	48% (active)	–
Cc1nc(N2CCN(c3ccccn3)CC2)c2c(C)c(C(=O)N3CCN(c4ccc(F)cc4)CC3)sc2n1	inactive	inactive	inactive	inactive	99% (active)	–	inactive	inactive	inactive	inactive	inactive	inactive	–	inactive	inactive	inactive	–	–	48% (active)	inactive

Reference: PubChem BioAssay
